Results published in publication PMC4336329 (PLoS ONE, 2015).
Screen size: about 310,000 compounds; about 14,000 (4.5%) showed an effect of 50% or more. Effects have a minus sign here. Only a selection was taken, and strong results are over-represented in it overall.

The molecules below were run against human ether-à-go-go-related gene (hERG) potassium channel (human, UniProt Q12809) (assay: primary screen, population patch clamp on CHO cells stably expressing hERG; higher = less effect of the substance).
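Also: peak tail current of the secondary pulse compared with the same well before compound.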

Sequence of human ether-à-go-go-related gene (hERG) potassium channel (Q12809 whole entry, looked up): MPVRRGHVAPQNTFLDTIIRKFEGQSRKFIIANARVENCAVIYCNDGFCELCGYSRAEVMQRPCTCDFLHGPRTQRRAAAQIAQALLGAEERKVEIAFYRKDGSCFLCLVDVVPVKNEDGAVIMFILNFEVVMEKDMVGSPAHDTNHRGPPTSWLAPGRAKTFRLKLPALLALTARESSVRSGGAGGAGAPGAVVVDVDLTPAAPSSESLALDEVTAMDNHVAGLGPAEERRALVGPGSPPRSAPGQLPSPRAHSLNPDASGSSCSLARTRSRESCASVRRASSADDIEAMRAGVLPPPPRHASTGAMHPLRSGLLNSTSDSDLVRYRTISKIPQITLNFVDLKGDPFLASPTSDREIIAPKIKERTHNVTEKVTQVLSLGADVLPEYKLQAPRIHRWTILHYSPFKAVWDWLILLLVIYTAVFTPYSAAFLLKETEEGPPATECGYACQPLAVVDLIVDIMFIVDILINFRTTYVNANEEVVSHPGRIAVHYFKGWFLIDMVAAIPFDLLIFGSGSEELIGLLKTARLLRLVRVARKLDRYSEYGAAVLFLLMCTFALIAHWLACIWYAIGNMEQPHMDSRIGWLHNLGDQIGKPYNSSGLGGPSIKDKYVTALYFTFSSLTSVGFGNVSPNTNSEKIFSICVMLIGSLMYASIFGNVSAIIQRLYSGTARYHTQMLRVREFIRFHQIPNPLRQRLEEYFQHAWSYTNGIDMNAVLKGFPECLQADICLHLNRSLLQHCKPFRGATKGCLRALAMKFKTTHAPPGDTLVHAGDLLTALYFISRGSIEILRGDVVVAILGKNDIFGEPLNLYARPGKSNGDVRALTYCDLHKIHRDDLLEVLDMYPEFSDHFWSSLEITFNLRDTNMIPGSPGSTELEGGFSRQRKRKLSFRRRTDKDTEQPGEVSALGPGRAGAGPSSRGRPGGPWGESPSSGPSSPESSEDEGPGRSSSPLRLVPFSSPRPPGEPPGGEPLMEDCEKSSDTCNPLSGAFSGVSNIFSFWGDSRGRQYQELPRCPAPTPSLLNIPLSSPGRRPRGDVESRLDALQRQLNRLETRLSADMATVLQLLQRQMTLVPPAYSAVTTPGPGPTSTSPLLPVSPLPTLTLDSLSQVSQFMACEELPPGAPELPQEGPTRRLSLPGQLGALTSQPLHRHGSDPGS

SMILES	hERG current change (%, negative = inhibition) at 10uM [%]
CCCCC(O)(CCCC)C(=O)N/N=C(\C)c1ccc(Cl)cc1	-66.9
COc1cc(NC(=S)NC(=O)CC(C)C)ccc1NC(=O)c1cc2ccccc2o1	19.7
COc1cc2nc(COc3ccc(C#N)cc3)n(CC#N)c(=O)c2cc1OC	-50.7
O=C(CSc1nc2ccccc2s1)N/N=C/c1ccccc1C(=O)O	30.5
COc1ccccc1NC(=O)CCc1c(C)nc2c(-c3ccc(F)cc3)c(C)nn2c1C	-20.3
O=C(NNc1nc2ccccc2s1)c1ccccc1F	-7.04
CN1CCN(C(=O)c2sc(=S)n(-c3ccccc3)c2N)CC1	-10.2
CCOc1ccccc1/C=N/Nc1cc(C)nc2ccc(C)cc12	8.9
CC(=O)n1cc([C@@H]2C=C(C(=O)N3CCOCC3)O[C@H](OCc3ccc(CO)cc3)C2)c2ccccc21	-74.8
Cn1c(=O)c2c(nc(OCc3cccnc3)n2Cc2c(F)cccc2Cl)n(C)c1=O	1.03
COc1ccc(N2CCN(CCCNC(=O)Nc3ccccc3)CC2)cc1	-64.5
COc1ccccc1NC(=O)COc1ccccc1	10.9
O=C(c1ccccc1)c1cc(-c2ccccn2)c(N2CCOCC2)s1	-29.4
COCCn1c(SCCN2CCOCC2)nc2c1c(=O)[nH]c(=O)n2C	14.2
O=C(NCC(=O)N1CCN(S(=O)(=O)c2ccccc2)CC1)c1ccc2ccccc2c1	-53.5
Cc1nn(-c2ccc(F)cc2)c(C)c1CN1CCN(CCc2ccccc2)C(CCO)C1 (centres unmarked)	-67.5
CCN(C(=O)COC(=O)CCC(=O)c1cccs1)c1c(N)n(Cc2ccccc2)c(=O)[nH]c1=O	-4.97
O=C(COc1ccc2c3c(c(=O)oc2c1)CCC3)NC1CCCCC1	4.83
CCOC(=O)C1(CC2CCCCO2)CCN(Cc2nccn2-c2cccc(C)c2)CC1 (centres unmarked)	13.2
CCCCCCN1CCN(c2ccc(Cl)cc2)CC1	-66.9
O=C(CSc1nccc(=O)[nH]1)N1N=C2/C(=C/c3ccco3)CCCC2C1c1ccco1 (centres unmarked)	17.4
CCCCNC(=O)O[C@H]1C[C@@H]2CCN3C(=O)CCC(C)(C)[C@H](C1)[C@H]23	-23.5
c1ccc(CCCc2nc(-c3ccccn3)no2)cc1	-7.53

SMILES	hERG current change (%, negative = inhibition) at 10uM [%]
Cc1cnc(NC(=O)CSc2ccccc2)s1	3.88
O=C(CC1(O)C(=O)N(CN2CCOCC2)c2ccccc21)c1ccccc1 (centres unmarked)	-70.4
Cc1c(C(=O)N/N=C/c2ccc(N(C)C)cc2)[nH]c2ccc(Cl)cc12	2.69
CN(CC(=O)Nc1cccc(F)c1)C(=O)C1CC(=O)N(Cc2ccco2)C1 (centres unmarked)	-8
CCN(Cc1nc2cc(Cl)ccc2c(=O)[nH]1)C(=O)c1cccc(OCc2c(C)noc2C)c1	-57.4
COc1cccc(N2CCN(C(=O)c3ccc(-c4ccccc4)cc3)CC2)c1	-49.5
Cc1c(C(=O)N(Cc2ccc(N(C)C)cc2)CC2CCCO2)oc2ccccc12 (centres unmarked)	-26.5
O=C(NC1CCN(C(=O)c2cccs2)CC1)c1ccccc1	-19.3
Cc1ccc(-c2nn3c(C)nnc3c3ccccc23)cc1S(=O)(=O)NCc1ccccc1	-29.5
COc1ccc([C@H]2CC(=O)C=C(c3ccc(OC)nc3)C2)cc1	14.2
CCOC(=O)CC(=O)Nc1c(C)cc(C)cc1C	4.74
O=C(CCNc1ccc(Cc2ccncc2)cc1)c1ccc([N+](=O)[O-])cc1	-56.8
Cc1ccc(S(=O)(=O)NNC(=O)C2COc3ccccc3O2)cc1C (centres unmarked)	15.2
Cc1cccc(NC(=O)CN2CCOCC2)c1C	13.9
CC(C)C1CC(c2csc(N)n2)CCO1 (centres unmarked)	18.8
CCn1nc(C)c(CN2CCC(C(=O)Nc3cccc(-c4cccc(F)c4)c3)CC2)c1C	-67
Cn1c(=O)c2cc(S(=O)(=O)NC(C(=O)Nc3cccc(F)c3)c3ccccc3)ccc2n(C)c1=O (centres unmarked)	-7.01
CCNc1nc(OC)nc(SCC(=O)Nc2ccccc2)n1	17.2
CCN(CC(=O)NCc1ccc(Cl)cc1)C(=O)CSc1ccc(F)cc1	-71.1
O=C(O)c1ccc(-n2nncc2-c2ccccc2)cc1	8.58
Cc1ccc(-c2nn3c(C)nnc3c3ccccc23)cc1S(=O)(=O)N1CCN(CCO)CC1	-74.5
COc1ccc(NC(=O)COc2ccc(-c3nn(C)c(=O)c4ccccc34)cc2)cc1	18.2
C/C(=N\NC(=O)Cc1ccc(Cl)c(Cl)c1)c1cccnc1	-12.9

SMILES	hERG current change (%, negative = inhibition) at 10uM [%]
CN1CCN(C(=O)c2cc3sc4ccccc4c3s2)CC1	-15.5
CCCCCn1c(SCCOCC)nc2c1c(=O)[nH]c(=O)n2C	-46.8
COc1ccc(S(=O)(=O)N2CCN(C(=O)[C@H](Cc3ccccc3)NC(=O)c3ccco3)CC2)cc1	-28.6
O=C(CN1CCN(Cc2ccc(F)cc2Cl)CC1)NCc1ccccc1	-23.2
COc1ccc(C2=Nn3c(nnc3-c3ccco3)SC2)cc1OC	-54.1
CC(C)[C@@H](C(=O)NC1CCN(Cc2ccccc2)CC1)N1C(=O)N2CCc3c([nH]c4ccccc34)[C@@]2(C)C1=O	-74.6
COC(=O)[C@@]1(Cc2ccc(OC)cc2)[C@H]2c3cc(C(=O)N4CCCC4)n(Cc4c(CO)[nH]cc(C)c4=O)c3C[C@H]2CN1C(=O)c1ccccc1	3.94
O=C(O)CN1C(=O)c2ccc(Oc3ccc([N+](=O)[O-])cc3)cc2C1=O	23.2
OCCN(Cc1ccccc1)Cc1ccc(Cl)cc1	-73
C/C(=N/Nc1nc(-c2ccccc2)cc(-c2ccc(F)cc2)n1)c1cccc(N)c1	3.2
Nc1cc(C(=O)N2CCN(c3ccc([N+](=O)[O-])cc3)CC2)ccc1N1CC2CC(C1)c1cccc(=O)n1C2 (centres unmarked)	-35.3
CN(C)S(=O)(=O)c1cccc(C(=O)Nc2ccccc2N2CCCCC2)c1	5.55
CN1CCN(C(=O)c2ccccc2N(Cc2ccccc2)S(=O)(=O)c2ccccc2)CC1	-8.4
Cc1ccc(-n2c(SCC(=O)N3CCCC3)nc3c(c2=O)SCC3)cc1	5.3
O=C(NCCN1CCOCC1)c1cc2ccccc2oc1=O	-1.87
CC(C)(C)NC(=S)NNC(=O)[C@H]1C[C@@H]1c1ccccc1	11
O=C1c2ccccc2C(=O)N1Cc1ccco1	-3.32
Cc1ccc2cc(C)c3nnc(SCC(=O)c4cccs4)n3c2c1C	-23.1
Cc1sc2ncnc(N)c2c1C	4.12
Nc1ccc([N+](=O)[O-])cc1C(=O)NNC(=O)c1ccco1	25.9
C=CCNC(=O)c1c2c(nc3ccccc13)-c1ccccc1CC2	-46.4
CC1CC2=C(C(=O)O1)C(c1ccc(Cl)cc1)Nc1ccccc1N2 (centres unmarked)	-6.21
O=c1oc2ccc(Cl)cc2cc1-c1ccccc1	22.4

SMILES	hERG current change (%, negative = inhibition) at 10uM [%]
O=C(CNC(=S)N(CCCN1CCOCC1)Cc1cccs1)NCCCN1CCOCC1	15.1
CCNc1nc(-c2ccc(OC(F)F)cc2)c(C)s1	15.1
Cc1ccccc1C(=O)c1cccn1CC(=O)NCc1ccccc1	21.7
CCCC(c1nnnn1CCOC)N1CCN(c2nc3ccccc3s2)CC1 (centres unmarked)	-66.2
COc1ccc(OCC(=O)N2CCN(c3nnc(-c4ccc(C)cc4)c4ccccc34)CC2)cc1	-44.9
COc1ccc(CNC(=O)CCn2c(=O)oc3ccccc32)cc1	-5.31
COc1ccc(OC)c(C2CC(=O)N3CN(c4ccccc4)CSC3=C2C#N)c1 (centres unmarked)	9.38
COc1ccc(Cl)cc1C(=O)NCCCN1CCOCC1	9.16
CC1CC(C)CN(C(=O)c2cc(-c3ccncc3)nc3ccccc23)C1 (centres unmarked)	-35.5
COc1cccc(C(O)Cc2nc3ccccc3n2C)c1OC (centres unmarked)	23.7
COc1ccc(Cn2c(-c3ccco3)nc3oc4cc(OC)ccc4c(=O)c3c2=O)cc1	-31.4
COc1cccc(CN2CCCN(S(=O)(=O)c3ccc(Br)cc3)CC2)c1	-58.6
COc1ccc(CNCC(O)(c2ccc(Cl)cc2)c2ccc(Cl)cc2)cc1	-12
CC(NC(=O)CCC(=O)NCc1ccc(F)cc1)c1ccccc1 (centres unmarked)	13.3
CCCN(CCC)CCCOC(=O)c1ccc(Cl)cc1Cl.Cl	-70.1
COCCCn1c(SCC(=O)NNC(=O)c2cccc(O)c2)nnc1-c1ccncc1	5.74
CCCNC(=S)NC1CC2CCCC(C1)N2CC(C)C.Cl (centres unmarked)	13.1
CS(=O)(=O)c1ccc2nc(NC(=O)c3ccc(Cl)cc3)sc2c1	6.42
CC(C)C(NC(=O)c1ccc(C(C)(C)C)cc1)C(=O)NC1=NCCS1 (centres unmarked)	-6.13
CCC(C)NS(=O)(=O)c1ccc(OCC(=O)Nc2ccc3c(c2)OCCO3)cc1 (centres unmarked)	-26.3
CCNc1nc(NCC)nc(Oc2ccc(C(=O)OC)cc2)n1	-5.78
COc1cc(C(=S)N2CCOCC2)ccc1OC(=O)c1ccc([N+](=O)[O-])cc1[N+](=O)[O-]	17.1
C/C(=N/NC(=O)CN1CCN(Cc2ccccc2Cl)CC1)c1cccnc1	-10.4
